Reference: PubChem BioAssay AID2283166 (EPA ToxCast)
Results filed as inconclusive are left out. Activity calls are given as the source filed them. The calls were made as follows: active = hit-call score of the fitted dose curve at least 0.9, where 1 is the maximum; inconclusive = response in the unintended direction; inactive = score below 0.9.

Target: human Interleukin-1 Receptor-Associated Kinase 4 (IRAK4), IRAK4 (gene 51135) (UniProt Q9NWZ3)
Test: NVS_ENZ_hIRAK4: NovaScreen (NVS) Enzymatic Assay for human Interleukin-1 Receptor-Associated Kinase 4 (IRAK4)
Experimental: NVS_ENZ_hIRAK4 is a biochemical, single-readout assay that uses extracted gene-proteins in a cell-free assay. Measurements were taken 1 hour after chemical dosing in a 384-well plate.NVS_ENZ_hIRAK4 is one of one assay component(s) measured or calculated from the NVS_ENZ_hIRAK4 assay. It is designed to make measurements of enzyme activity, a form of enzyme reporter, as detected with fluorescence intensity signals by Fluorescence and electrophoretic mobility shift technology.Data from the assay component NVS_ENZ_hIRAK4 was analyzed into 1 assay endpoint. This assay endpoint, NVS_ENZ_hIRAK4, was analyzed in the positive analysis fitting direction relative to DMSO as the negative control and baseline of activity. Using a type of enzyme reporter, loss-of-signal activity can be used to understand changes in the enzymatic activity as they relate to the gene IRAK4. Furthermore, this assay endpoint can be referred to as a primary readout, because this assay has produced […] where this one serves a enzymatic activity function. To generalize the intended target to other relatable targets, this assay endpoint is annotated to the kinase intended target family, where the subfamily is […].
Binding assays used specific radioligands (tritiated, iodinated) with non-radioactive competitive displacement ligands in agonist or antagonist protocols (as indicated) and various reference compounds and inhibitors to titrate specific binding to receptors and transporters. Most enzyme assays (CYPs, kinases, phosphatases, proteases, HDACs) used recombinant protein and specific substrates (fluorescence mostly, some colorimetric and radioactive) and inhibitors, followed by a biochemical separation of substrate and product. All assays for the biochemical HTS were initially run in duplicate at a single concentration (10 uM for CYP450 assays and 25 uM for all others). Assay-chemical combinations meeting a pre-defined threshold (e.g., 30% inhibition and other criteria defined below) were then run in singleton concentration-response format with maximum concentration of 20 uM for CYPs and 50 uM for all others. Each assay was run with positive and negative controls, and concurrent controls on every plate. The follow-up (secondary) screen tested active chemical-pairs in concentration series, as well as a few additional assays not tested in the primary screen, some selected negative inactives, and several cases re-run in the concentration series for confirmatory purposes.

Chain of human Interleukin-1 Receptor-Associated Kinase 4 (IRAK4), IRAK4 (gene 51135) (Q9NWZ3 whole entry, looked up): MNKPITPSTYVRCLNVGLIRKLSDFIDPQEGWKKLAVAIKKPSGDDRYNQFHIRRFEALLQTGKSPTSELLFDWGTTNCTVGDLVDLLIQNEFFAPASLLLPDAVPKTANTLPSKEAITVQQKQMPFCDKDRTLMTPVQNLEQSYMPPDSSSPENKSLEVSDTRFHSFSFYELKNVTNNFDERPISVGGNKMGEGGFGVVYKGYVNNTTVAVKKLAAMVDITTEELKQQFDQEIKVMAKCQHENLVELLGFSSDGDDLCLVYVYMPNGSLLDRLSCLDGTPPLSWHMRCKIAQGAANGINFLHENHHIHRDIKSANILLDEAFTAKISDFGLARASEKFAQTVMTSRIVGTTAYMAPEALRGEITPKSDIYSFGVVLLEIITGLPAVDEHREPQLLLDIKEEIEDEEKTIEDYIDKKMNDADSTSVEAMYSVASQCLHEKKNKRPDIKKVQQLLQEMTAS

Structure (SMILES)	outcome
CNC(=S)S	inactive
CCOC(=O)C(Cl)Cc1cc(-n2nc(C)n(C(F)F)c2=O)c(F)cc1Cl (stereo not given)	inactive
CCCCNC(=O)OCC#CI	inactive
Cc1ccc(N=CN(C)C=Nc2ccc(C)cc2C)c(C)c1	inactive
COP(=S)(OC)Oc1ccc([N+](=O)[O-])cc1	inactive
